PubChem BioAssay (Tox21)
Results filed as inconclusive are left out. Unmarked numbers belong to inactive results. Unless noted, the call rests on the fitted dose curve; in most records, active means well fitted cell-killing curve with a large enough effect in the repeat runs (not every such curve was filed as active); inconclusive means weak or mixed curves, or effect the other way; inactive means no such curve, though single readings can be large or run the other way.

system: not listed separately; experiment: qHTS assay to identify small molecule agonists of the farnesoid-X-receptor (FXR) signaling pathway - cell viability counter screen (AID 743218; active means well fitted cell-killing curve with a large enough effect in the repeat runs; further: nearly all actives have a fitted effect of over 45% in size); conditions: FXR-bla HEK293T viability, CellTiter-Glo luminescence, 16 h; series mostly up to 62.6 µM; viability change, negative = cytotoxic: at the top concentration
In short: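 After 16 h at 37 C with test compounds, FXR-bla HEK 293T cells were given LiveBLAzer B/G substrate for 2 h at RT and then CellTiter-Glo; luminescence was taken after 30 min.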
On the % scale 0 is the no-effect control and ±100 the full control effect.

Row | Compound | viability change, negative = cytotoxic
1 | CC(CN1CC(=O)NC(=O)C1)N1CC(=O)NC(=O)C1 (configuration not stated) | 38.6%
2 | C=COCCCCO | 1.56%
3 | O=C(O)/C=C(\CC(=O)O)C(=O)O | 8.88%
4 | CCC(C)SSC(C)CC (configuration not stated) | -0.0254%
5 | Cc1ccc(S(=O)(=O)NC(=O)NN2CC3CCCC3C2)cc1 (configuration not stated) | -1.62%
6 | O=C1CC2(CCCC2)CC(=O)N1CCNCC1COc2ccccc2O1 (configuration not stated) | -10.9%
7 | CNCCc1ccccn1 | 6.89%
8 | CC[N+](C)(CC)CC | 15.6%
9 | CC(C)(C)NCC(O)COc1cccc2c1CCC(=O)N2 (configuration not stated) | 1.74%
10 | c1coc(Cn2cccc2)c1 | -0.881%
11 | CCCCCCCCS(=O)(=O)O | 17.6% [at 81.1 µM]
12 | C/C(=N\O)c1ccc(OCC(=O)N2CCCCC2)cc1 | -3.22%
13 | Clc1cc(Cl)c(Cl)c(Cl)c1Cl | 43.9%
14 | Cc1cc(C)c(C)c(C)c1 | -0.229%
15 | CC1(C)C(=O)C(C)(C)C1=O | 10.4%
16 | CN(C)c1ccncc1 | -11.3%
17 | C=CCN(CC=C)CC=C | -2.36%
18 | CC(C)(O)CCCC1=CCC(C=O)CC1 (configuration not stated) | -12.2% [at 81.1 µM]
19 | CC(=O)OC1CCC(C(C)(C)C)CC1 (configuration not stated) | 34.4%
20 | CC/C=C\CCOC(=O)c1ccccc1 | -0.837%
21 | O=C(O)P(=O)(O)O | -0.545%
22 | CCCCCCCCCCCCCCCCN(C)C | 0.68% [at 5.95 µM]
23 | CC[C@@]1(c2ccccc2)NC(=O)N(C)C1=O | 12.6%
24 | Cc1cc(O)c(Cl)cc1C | -0.19%
25 | C[C@@H]1CC[C@@]2(OC1)O[C@H]1C[C@H]3[C@@H]4CC[C@H]5C[C@@H](O)CC[C@]5(C)[C@H]4CC(=O)[C@]3(C)[C@H]1[C@@H]2C | 12.5% [at 5.95 µM]
26 | CCN(CC)CC | -12.8% [at 81.1 µM]
27 | COc1ccc2cc(CCC(C)=O)ccc2c1 | 13.1%
28 | CC(=O)OC/C=C(/C)CCC=C(C)C | -0.87%
29 | CCC(C)(C)C | 8.54% [at 81.1 µM]
30 | Cc1ccc2ccccc2n1 | -2.54%

target: Bile acid receptor (Homo sapiens) (UniProt Q96RI1); experiment: qHTS assay to identify small molecule agonists of the farnesoid-X-receptor (FXR) signaling pathway (AID 743220; active means well fitted activation curve with a large enough effect in the signal ratio in the repeat runs, not every such curve was filed as active; the % refers to the signal ratio); conditions: HEK293T FXR-UAS-bla, beta-lactamase FRET ratio, 16 h; series mostly up to 62.6 µM; activation: at the top concentration
Sequence (Q96RI1 whole entry, looked up): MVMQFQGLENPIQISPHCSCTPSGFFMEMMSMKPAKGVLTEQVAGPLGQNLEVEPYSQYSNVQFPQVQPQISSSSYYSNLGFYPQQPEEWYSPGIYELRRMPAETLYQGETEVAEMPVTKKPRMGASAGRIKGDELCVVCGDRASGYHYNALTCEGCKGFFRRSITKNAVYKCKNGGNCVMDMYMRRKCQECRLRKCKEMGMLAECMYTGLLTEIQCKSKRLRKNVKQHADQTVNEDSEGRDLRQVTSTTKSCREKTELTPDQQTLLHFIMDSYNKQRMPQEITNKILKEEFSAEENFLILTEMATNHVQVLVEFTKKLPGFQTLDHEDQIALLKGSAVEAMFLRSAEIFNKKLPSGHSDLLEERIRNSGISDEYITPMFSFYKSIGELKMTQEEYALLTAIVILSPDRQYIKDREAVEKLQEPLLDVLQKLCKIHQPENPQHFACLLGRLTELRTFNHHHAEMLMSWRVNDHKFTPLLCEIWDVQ
In short: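 Beta-lactamase reporter under UAS control in GeneBLAzer FXR HEK 293T cells (5000/well) measured with LiveBLAzer FRET substrate after 2 h at room temperature. Compound exposure lasted 16 h at 37C.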

Row | Compound | activation
31 | O=C(O)/C=C(\CC(=O)O)C(=O)O | 0.0083%
32 | CC(=O)c1ccc2ccc3ccccc3c2c1 | 3.28%
33 | O=C1CC2(CCCC2)CC(=O)N1CCNCC1COc2ccccc2O1 (configuration not stated) | -5.07%
34 | CC[N+](C)(CC)CC | 0.646%
35 | c1coc(Cn2cccc2)c1 | -0.543%
36 | CCCCCCCCS(=O)(=O)O | 0.0181% [at 81.1 µM]
37 | C/C(=N\O)c1ccc(OCC(=O)N2CCCCC2)cc1 | -1.37%
38 | Cc1cc(C)c(C)c(C)c1 | 0.47%
39 | CC1(C)C(=O)C(C)(C)C1=O | -0.456%
40 | C=CCCCCCCCCOC(C)=O | 1.77%
41 | CC/C=C\CCOC(=O)c1ccccc1 | 1.64%
42 | O=C(O)P(=O)(O)O | -1.21%
43 | CC[C@@]1(c2ccccc2)NC(=O)N(C)C1=O | -0.254%
44 | Cc1cc(O)c(Cl)cc1C | 0.617%
45 | C[C@@H]1CC[C@@]2(OC1)O[C@H]1C[C@H]3[C@@H]4CC[C@H]5C[C@@H](O)CC[C@]5(C)[C@H]4CC(=O)[C@]3(C)[C@H]1[C@@H]2C | 2.31% [at 5.95 µM]
46 | COc1ccc2cc(CCC(C)=O)ccc2c1 | 0.288%
47 | CCC(C)(C)C | 0.713% [at 81.1 µM]

system: not listed separately; experiment: qHTS assay to identify small molecule antagonists of the farnesoid-X-receptor (FXR) signaling pathway - cell viability counter screen (AID 743221); conditions: FXR-bla HEK293T viability, CellTiter-Glo luminescence, 16 h; series mostly up to 62.6 µM; activity change, negative = cytotoxicity: at the top concentration; further: nearly all actives have a fitted effect of over 50% in size
In short: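 CellTiter-Glo, 30 min RT, luminescence; same wells as the LiveBLAzer FRET read. Cells: FXR-UAS-bla HEK 293T. Treatment: compound with chenodeoxycholic acid 50 uM final, 16 h at 37 C.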

Row | Compound | activity change, negative = cytotoxicity
48 | CCOc1ccccc1OCCN[C@H](C)Cc1ccc(OC)c(S(N)(=O)=O)c1 | -2.12%
49 | CC(CN1CC(=O)NC(=O)C1)N1CC(=O)NC(=O)C1 (configuration not stated) | 0.406%
50 | C=COCCCCO | -16.7%
51 | O=C(O)/C=C(\CC(=O)O)C(=O)O | 11.5%
52 | CCC(C)SSC(C)CC (configuration not stated) | 3.08%
53 | Cc1ccc(S(=O)(=O)NC(=O)NN2CC3CCCC3C2)cc1 (configuration not stated) | 6.56%
54 | O=C1CC2(CCCC2)CC(=O)N1CCNCC1COc2ccccc2O1 (configuration not stated) | 2.2%
55 | CNCCc1ccccn1 | 4.29%
56 | CC[N+](C)(CC)CC | -1.2%
57 | CC(C)(C)NCC(O)COc1cccc2c1CCC(=O)N2 (configuration not stated) | 18.7%
58 | CCCCCCCCS(=O)(=O)O | 8.77% [at 81.1 µM]
59 | C/C(=N\O)c1ccc(OCC(=O)N2CCCCC2)cc1 | -19.7%
60 | Clc1cc(Cl)c(Cl)c(Cl)c1Cl | -25.2%
61 | Cc1cc(C)c(C)c(C)c1 | -4.3%
62 | CC1(C)C(=O)C(C)(C)C1=O | 7.88%
63 | Cc1ccc(Br)cc1 | -0.297%
64 | C=CCCCCCCCCOC(C)=O | 2.84%
65 | CSC(=O)c1cccc2nnsc12 | 2.39%

Row | Compound | activity change, negative = cytotoxicity
66 | CN(C)c1ccncc1 | -12.8%
67 | C=CCN(CC=C)CC=C | 9.28%
68 | CC(C)(O)CCCC1=CCC(C=O)CC1 (configuration not stated) | -1.45% [at 81.1 µM]
69 | CC(=O)OC1CCC(C(C)(C)C)CC1 (configuration not stated) | 7.03%
70 | CC/C=C\CCOC(=O)c1ccccc1 | 14.9%
71 | COc1cnc(NS(=O)(=O)c2ccc(N)cc2)nc1 | 5.4%
72 | CCCCCCCCCCCCCCCCN(C)C | -0.818% [at 5.95 µM]
73 | CC[C@@]1(c2ccccc2)NC(=O)N(C)C1=O | 11.1%
74 | Cc1cc(O)c(Cl)cc1C | 5.62%
75 | C[C@@H]1CC[C@@]2(OC1)O[C@H]1C[C@H]3[C@@H]4CC[C@H]5C[C@@H](O)CC[C@]5(C)[C@H]4CC(=O)[C@]3(C)[C@H]1[C@@H]2C | 4.76% [at 5.95 µM]
76 | NS(=O)(=O)c1cc2c(cc1C(F)(F)F)NCNS2(=O)=O | -10.6%
77 | CCN(CC)CC | 17.8% [at 81.1 µM]
78 | COc1ccc2cc(CCC(C)=O)ccc2c1 | 10.6%
79 | CC(=O)OC/C=C(/C)CCC=C(C)C | -7.78%
80 | CCCCN1C(=O)c2ccccc2C1=O | -0.138% [at 81.1 µM]
81 | CCC(C)(C)C | 0.204% [at 81.1 µM]
82 | Cc1ccc2ccccc2n1 | -5.94%
